Results on 8 compounds are retold here after PubChem BioAssay (NCI).

This is part of a sample that, as a whole, favours compounds with a hit. Of some 83,000 tested, about 20% had one in any assay.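 How to read the values: 0–100, growth inhibition (40 = 60% inhibited); 0, no net growth; -100 to 0, cell death (-40 = 40% of starting cells died; -100 = all dead).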 A number with no mark means an inactive call. Calls of active or inactive are those of the source. Rule for the calls: active = growth percent below 10; inactive = the rest.

Among the test systems are SK-MEL-2 melanoma; EKVX NSCLC; SN12C renal; UO-31 renal; TK-10 renal; A498 renal; CCRF-CEM leukemia; MOLT-4 leukemia; SR leukemia; RPMI-8226 leukemia; OVCAR-8 ovarian; OVCAR-5 ovarian; OVCAR-4 ovarian; SK-OV-3 ovarian; IGROV1 ovarian; OVCAR-3 ovarian; HS 578T breast; NCI/ADR-RES ovarian.
Experiment in all cases: NCI-60 one-dose screen, 48 h (100 = growth as untreated, 0 = no growth, -100 = all killed)
Common to all, as to settings: 10 µM unless noted

Take `COc1ccc2c(c1)OC(N)=C(C#N)C2c1ccc(F)c(F)c1` (centres undefined): the growth in the assay with SK-MEL-2 melanoma is 32.9%; in the assay with EKVX NSCLC, 49.2%; in the assay with SN12C renal, 54.7%; with UO-31 renal it was 52.8%; in the assay on TK-10 renal, 70.5%; in the assay on A498 renal, 9.88% (active). Moreover, the growth with CCRF-CEM leukemia was 14.9%; in the assay on MOLT-4 leukemia, 28.2%; in the assay with SR leukemia it was 12.2%; in the assay on RPMI-8226 leukemia, 7.58% (active); in the assay with OVCAR-8 ovarian, 33.9%; in the assay with OVCAR-5 ovarian, 51.6%. In addition, the growth with OVCAR-4 ovarian is 73.6%; in the assay on SK-OV-3 ovarian it was 29%; with IGROV1 ovarian, 53.5%; in the assay with OVCAR-3 ovarian, 15.6%; with HS 578T breast, 35.7%; in the assay with NCI/ADR-RES ovarian, 17.9%.

`CC1(C)CC(=O)C2=C(C1)OC1=C(C(=O)CC(C)(C)C1)C2c1ccc(OCc2cn(-c3ccc(F)cc3F)nn2)cc1`: the growth in the assay with SK-MEL-2 melanoma is 93.8%; in the assay on EKVX NSCLC, 99.4%; in the assay with SN12C renal it was 99.4%; in the assay with UO-31 renal, 89.6%; in the assay with TK-10 renal, 109%; with A498 renal it was 46.9%. Also, the growth in the assay with CCRF-CEM leukemia was 84.9%; in the assay on MOLT-4 leukemia it was 77.2%; in the assay with SR leukemia, 58.6%; with RPMI-8226 leukemia, 92.7%; in the assay with OVCAR-8 ovarian, 95.3%; in the assay with OVCAR-5 ovarian it was 124%. The growth is 94.4% in the assay on OVCAR-4 ovarian; 100% in the assay with SK-OV-3 ovarian; 102% with IGROV1 ovarian; 95.3% with OVCAR-3 ovarian; 96.2% in the assay on HS 578T breast; 94% with NCI/ADR-RES ovarian.

For `CCc1c(C)c2cc3nc(NCc4ccccc4)oc3c(C)c2oc1=O`, the growth was 83.6% with SK-MEL-2 melanoma; 77.1% in the assay with EKVX NSCLC; 73.5% with SN12C renal; 80.1% with UO-31 renal; 77.6% in the assay with TK-10 renal; 49.2% in the assay on A498 renal. Moreover, the growth was 79.6% in the assay on CCRF-CEM leukemia; 71.9% with MOLT-4 leukemia; 73.5% in the assay on SR leukemia; 71.6% in the assay with RPMI-8226 leukemia; 62.5% with OVCAR-8 ovarian; 89.7% in the assay with OVCAR-5 ovarian. For the same compound, the growth is 33.9% in the assay with OVCAR-4 ovarian; 39.5% with SK-OV-3 ovarian; 76.2% in the assay with IGROV1 ovarian; 87% in the assay on OVCAR-3 ovarian; 67.1% with HS 578T breast; 51.2% in the assay with NCI/ADR-RES ovarian.

For `COc1ccc(NC(=O)COCCOCCNC[C@@H]2C(=O)O[C@H]3[C@H]2CC/C(COC(=O)OC/C2=C/CC[C@@]4(C)O[C@H]4[C@H]4OC(=O)[C@@H](CN(C)C)[C@@H]4CC2)=C\CC[C@@]2(C)O[C@@H]32)c(O)c1C(N)=O`, the growth in the assay on SK-MEL-2 melanoma is 68.3%; with EKVX NSCLC, 81.5%; in the assay with SN12C renal it was 40%; with UO-31 renal, 2.07% (active); in the assay with TK-10 renal, -0.421% (active); in the assay on A498 renal, 96.2%. Also, the growth in the assay with CCRF-CEM leukemia was -9.68% (active); with MOLT-4 leukemia, -5.18% (active); in the assay on SR leukemia, 0.464% (active); with RPMI-8226 leukemia, 38.4%; with OVCAR-8 ovarian, 32.4%; in the assay with OVCAR-5 ovarian it was 91%. Moreover, the growth was 31.3% in the assay with OVCAR-4 ovarian; 79.4% in the assay with SK-OV-3 ovarian; 26.6% in the assay on IGROV1 ovarian; 0.0325% (active) with OVCAR-3 ovarian; 79.2% in the assay with HS 578T breast; 101% with NCI/ADR-RES ovarian.

`CCn1cc(C(=O)O)c(=O)c2cc(F)c(N3CCN(CC(=O)Nc4ccc(C(C)=O)cc4)CC3)cc21`: the growth in the assay with SK-MEL-2 melanoma is 92.8%; in the assay on EKVX NSCLC it was 103%; in the assay with SN12C renal, 98.9%; in the assay on UO-31 renal it was 93.6%; in the assay on TK-10 renal it was 89.3%; with A498 renal it was 95.5%. Moreover, the growth with CCRF-CEM leukemia is 98.7%; with MOLT-4 leukemia it was 97.6%; with SR leukemia it was 91.9%; in the assay with RPMI-8226 leukemia, 106%; with OVCAR-8 ovarian, 100%; in the assay on OVCAR-5 ovarian, 107%. Also, the growth was 113% with OVCAR-4 ovarian; 99.9% in the assay on SK-OV-3 ovarian; 102% in the assay with IGROV1 ovarian; 111% in the assay on OVCAR-3 ovarian; 101% in the assay with HS 578T breast; 97.1% in the assay on NCI/ADR-RES ovarian.

Turning to `CCN(CC)CCNCC(O)Cc1ccc(OC)cc1` (centres undefined), the growth in the assay on SK-MEL-2 melanoma is 96.4%; with EKVX NSCLC, 105%; with SN12C renal, 98.8%; in the assay with UO-31 renal, 82.6%; in the assay with TK-10 renal, 88%; with A498 renal, 109%. Further, the growth is 83.9% in the assay with CCRF-CEM leukemia; 73.4% in the assay on MOLT-4 leukemia; 88.2% in the assay on SR leukemia; 98.1% with RPMI-8226 leukemia; 89.9% with OVCAR-8 ovarian; 113% with OVCAR-5 ovarian. Further, the growth in the assay on OVCAR-4 ovarian is 120%; in the assay on SK-OV-3 ovarian, 92.3%; with IGROV1 ovarian it was 111%; with OVCAR-3 ovarian, 108%; in the assay with HS 578T breast, 95.8%; with NCI/ADR-RES ovarian it was 107%.

For the compound `O=C(CSc1nnc(-c2ccccc2)o1)Nc1ccc(C(=O)/C=C/c2ccccc2)cc1`, the growth with SK-MEL-2 melanoma is 99.2%; with EKVX NSCLC, 79.7%; in the assay on SN12C renal, 81.7%; with UO-31 renal it was 55.7%; in the assay with TK-10 renal, 91%; in the assay with A498 renal, 83.8%. The growth with CCRF-CEM leukemia is 55.5%; in the assay with MOLT-4 leukemia it was 59%; in the assay on SR leukemia, 28.8%; in the assay on RPMI-8226 leukemia, 2.35% (active); in the assay on OVCAR-8 ovarian, 60.1%; in the assay with OVCAR-5 ovarian it was 102%. The growth is 30.9% in the assay on OVCAR-4 ovarian; 108% in the assay with SK-OV-3 ovarian; 38% in the assay with IGROV1 ovarian; 41.8% with OVCAR-3 ovarian; 88.5% in the assay with HS 578T breast; 53.6% in the assay on NCI/ADR-RES ovarian.

With `COc1ccc2c(c1)O/C(=C/c1ccc(OCC(=O)Nc3ccc(S(N)(=O)=O)cc3)cc1)C2=O`, the growth was 97.7% with SK-MEL-2 melanoma; 97.5% with EKVX NSCLC; 98.1% in the assay on SN12C renal; 85.6% in the assay on UO-31 renal; 115% in the assay on TK-10 renal; 91.5% in the assay on A498 renal. The growth in the assay on CCRF-CEM leukemia is 94.6%; in the assay with MOLT-4 leukemia it was 88.3%; in the assay with SR leukemia, 79.1%; in the assay with RPMI-8226 leukemia, 91.3%; with OVCAR-8 ovarian, 98.6%; with OVCAR-5 ovarian, 103%. For the same compound, the growth with OVCAR-4 ovarian is 102%; in the assay with SK-OV-3 ovarian, 102%; with IGROV1 ovarian, 111%; in the assay with OVCAR-3 ovarian, 104%; with HS 578T breast, 99.4%; with NCI/ADR-RES ovarian, 103%.
